Results filed as inconclusive are left out. A call without a number means that no potency is given here. The source made the active and inactive calls. Calls come from the whole dose curve; as a rule, active = well fitted inhibition curve with a large enough effect; inconclusive = small, poorly fitted or top-dose-only effect; inactive = flat fitted curve, though single readings scatter.
Potency is the fitted concentration of half-maximal effect.

In the test the target is Luciferin 4-monooxygenase (Photinus pyralis) (UniProt P08659). As to the kind of experiment: Biochemical firefly luciferase enzyme assay for NPC (AID 624030). Note: nearly all actives have a fitted effect of over 70% in size. The conditions noted are these: purified P. pyralis luciferase, luminescence, 5 min; series mostly up to 58.6 µM. The method, boiled down: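 Direct inhibition of firefly luciferase enzyme (10 nM final, 50 mM Tris Acetate) assessed by luminescence within 5 minutes. Percent activity scaled between DMSO and PTC124 positive control, with concentration-effect curves classified by fit quality and response.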
Sequence of Luciferin 4-monooxygenase (Photinus pyralis) (P08659 whole entry, looked up): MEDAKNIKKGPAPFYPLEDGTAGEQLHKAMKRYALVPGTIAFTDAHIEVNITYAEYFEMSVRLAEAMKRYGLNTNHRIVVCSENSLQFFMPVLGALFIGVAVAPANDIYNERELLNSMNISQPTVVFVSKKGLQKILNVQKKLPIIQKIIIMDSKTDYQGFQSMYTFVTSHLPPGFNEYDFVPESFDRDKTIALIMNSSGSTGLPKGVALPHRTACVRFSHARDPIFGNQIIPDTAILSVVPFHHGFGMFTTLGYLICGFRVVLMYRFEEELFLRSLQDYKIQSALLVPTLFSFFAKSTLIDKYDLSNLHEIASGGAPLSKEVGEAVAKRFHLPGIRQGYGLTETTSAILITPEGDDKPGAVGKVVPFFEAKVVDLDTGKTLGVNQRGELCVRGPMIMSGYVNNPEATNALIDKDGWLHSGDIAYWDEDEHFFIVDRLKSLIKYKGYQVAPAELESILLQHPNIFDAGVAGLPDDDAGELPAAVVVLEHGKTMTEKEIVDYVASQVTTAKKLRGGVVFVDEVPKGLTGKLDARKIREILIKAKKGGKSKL
Regarding `COc1ccc(C2NC(=S)N3C(c4ccc(OC)c(OC)c4)NC(=S)N23)cc1OC` (stereo not given), the Potency entry is “inactive”.

On to `NC(=O)C[C@@H](N)C(=O)O`, for which the Potency result was “inactive”.

On to `COc1ccc(C(=O)Nc2ccccc2CCC2CCCCN2C)cc1` (stereo not given), for which the Potency result is “inactive”.

For the molecule `N[C@@H](C(=O)N[C@H]1C(=O)N2C(C(=O)O)=C(Cl)CC[C@H]12)c1ccccc1`, the Potency entry is “inactive”.

Turning to `O=C1C(c2[nH]c3ccc(S(=O)(=O)O)cc3c2O)=Nc2ccc(S(=O)(=O)O)cc21`, the Potency result was “inactive”.

As for `CCCCCCCCCCCCCCCCCC(=O)[O][Al]`, the Potency result was “inactive”.

As to `CCCCCCCCCCCCCCCC(=O)OC[C@@H](COP(=O)([O-])OCC[N+](C)(C)C)OC(=O)CCCCCCCCCCCCCCC`, the Potency entry was “inactive”.

Consider `Cc1cc(-n2c(=O)[nH]c(=O)n(C)c2=O)ccc1Oc1ccc(S(=O)(=O)C(F)(F)F)cc1`, for which the Potency entry is “inactive”.

Consider `Cn1nnnc1SCC1=C(C(=O)O)N2C(=O)[C@@H](NC(=O)[C@H](OC=O)c3ccccc3)[C@H]2SC1`, for which the Potency result was “inactive”.

As for `O=S(=O)(O)Oc1ccc(C(c2ccc(OS(=O)(=O)O)cc2)c2ccccn2)cc1`, the Potency result is “inactive”.

On to `CCC(C)C(C(=O)OCC[N+](C)(CC)CC)c1ccccc1` (stereo not given), for which the Potency entry was “inactive”.

Consider `CCC(C)(C)OC(=O)N[C@@H](Cc1c[nH]c2ccccc12)C(=O)N[C@@H](CCSC)C(=O)N[C@@H](CC(=O)O)C(=O)N[C@@H](Cc1ccccc1)C(N)=O`, for which the Potency entry was “inactive”.

As for `OCC(O)COc1ccc(Cl)cc1` (stereo not given), the Potency result is “inactive”.

Regarding `Cc1cc(Nc2ccccc2C(=O)O)ccc1Cl`, the Potency was 16.1 µM (active).

Take `COc1cc2c(c(OC)c1OC)-c1c(cc3c(c1OC)OCO3)C[C@@H](C)[C@](C)(O)C2`: the Potency entry was “inactive”.

Regarding `O=C(Cn1cnnn1)N[C@@H]1C(=O)N2C(C(=O)O)=C(CSc3nncs3)CS[C@H]12`, the Potency result is “inactive”.

Consider `C1CNCCN1`, for which the Potency entry is “inactive”.

Turning to `O.O=C([O-])CC([S-])C(=O)[O-].[Au+].[Na+].[Na+]` (stereo not given), the Potency result was “inactive”.

As to `CCN(CC)CCOC(=O)c1ccc(N)cc1Cl`, the Potency entry was “inactive”.

With `O=P(O)(O)C(Sc1ccc(Cl)cc1)P(=O)(O)O`, the Potency result was “inactive”.

With `CCCCCCCCCCCCCCCC(=O)OCCC1CCN(CCCN2c3ccccc3Sc3ccc(S(=O)(=O)N(C)C)cc32)CC1`, the Potency result is “inactive”.

Regarding `OC(CN1CCCCC1)c1cc(-c2ccccc2)on1` (stereo not given), the Potency result was “inactive”.

`CCCC1([C@H](O)C/C=C/[C@H]2[C@H](O)CC(=O)[C@@H]2CCCCCCC(=O)OC)CCC1`: the Potency result is “inactive”.

Turning to `CCCC(=O)N1CCCN(c2nc(N)c3cc(OC)c(OC)cc3n2)CC1`, the Potency result is “inactive”.

With `Nc1c(CC(=O)O)cccc1C(=O)c1ccccc1`, the Potency result was “inactive”.

For `O=C(O)c1cccc(/C=C2/C[C@@H]3[C@@H](/C=C/[C@@H](O)C4CCCCC4)[C@H](O)C[C@@H]3O2)c1`, the Potency entry is “inactive”.

Take `CCCC(CCC)C(N)=O`: the Potency entry is “inactive”.

With `CNC[C@@H]1CC[C@@H](N)[C@@H](O[C@H]2[C@H](O)[C@@H](O[C@H]3OC[C@](C)(O)[C@H](NC)[C@H]3O)[C@H](N)C[C@@H]2N)O1`, the Potency entry is “inactive”.

As for `CN1CCN(CCCN2c3ccccc3Sc3ccccc32)CC1`, the Potency entry is “inactive”.

On to `CN1CC(O)c2cc(N=NC(N)=O)c(O)cc21` (stereo not given), for which the Potency entry was “inactive”.

The values above are taken from PubChem BioAssay (NCATS).
